Assay [1] deals with Cellular tumor antigen p53 (Homo sapiens) (UniProt P04637). The experiment in a line: Primary qHTS for small molecule compounds that upregulate eGFP-tagged delta133p53alpha (in N-terminal) cells. (AID 2060322). Also: nearly all actives have a fitted effect of over 75% in size. Also: potency is read from the fitted curve at half-maximal effect.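 As to activation: series mostly up to about 56 µM; 0% = DMSO vehicle and 100% = reference activator.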 Conditions: NCI-H358 eGFP-delta133p53alpha fluorescence, 24 h; activation: active compounds read high. The method, boiled down: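 NCI-H358 cells pre-induced 24 h with 10 ng/ml doxycycline to express N-terminal eGFP-delta133p53alpha, then dosed 24 h at 37C without doxycycline; fixed, Hoechst-stained, GFP intensity by laser scanning cytometry, normalized to DMSO (0%) and 57.5 uM 5-azacytidine (100%).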

For assay [2], the target named is Aldehyde dehydrogenase, mitochondrial (Homo sapiens) (UniProt P05091). The experiment in a line: qHTS for Inhibitors of the Aldehyde Dehydrogenase Family (ALDH2) Primary screen (AID 2061308).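 Also: plate controls were vehicle for no effect and reference inhibitor for full effect; nearly all actives have a fitted effect of over 55% in size.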
Assay [3] deals with Retinaldehyde dehydrogenase 3 (Homo sapiens) (UniProt P47895). The assay is described as follows: qHTS for Inhibitors of the Aldehyde Dehydrogenase Family (ALDH1A3) Primary screen (AID 2061315).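 Also: plate controls were DMSO vehicle for no effect and reference inhibitor for full effect.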
Assay [4] can be described thus: BET inhibitor-based combinations targeting novel dependencies in MECOM-rearranged (r) AML: MV-4-11 cell line (AID 2202233). Also: nearly all actives have a fitted effect of over 45% in size. Also: potency is read from the fitted curve at half-maximal effect. Put shortly: (§1)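 Cells were plated at 500 per well and exposed to each drug across an 11-point dose range for 48 hr at standard incubator conditions. Viability was read by CellTiter-Glo luminescence, and activity was expressed as AUC and per-cell-line Z-transformed AUC.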

Assay [5] can be described thus: BET inhibitor-based combinations targeting novel dependencies in MECOM-rearranged (r) AML: AML-194 cell line (AID 2202237; also: nearly all actives have a fitted effect of over 40% in size; also: potency is read from the fitted curve at half-maximal effect). The method, boiled down:
(§2)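 500 cells/well; 11-pt dose curve; 48 h, standard incubator; CellTiter-Glo luminescence after 15 min RT; DMSO/empty-well normalization; AUC plus Z-AUC (mean-centered within each line).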

Assay [6] in a line: BET inhibitor-based combinations targeting novel dependencies in MECOM-rearranged (r) AML: HNT-34 cell line (AID 2202234). Also: nearly all actives have a fitted effect of over 35% in size. Also: potency is read from the fitted curve at half-maximal effect. The method, boiled down:
as §1

The nature of assay [7]: BET inhibitor-based combinations targeting novel dependencies in MECOM-rearranged (r) AML: UCSD-AML1 cell line (AID 2202235). Also: nearly all actives have a fitted effect of over 40% in size. Also: potency is read from the fitted curve at half-maximal effect. The method, boiled down: as §1
The nature of assay [8]: BET inhibitor-based combinations targeting novel dependencies in MECOM-rearranged (r) AML: AML-191 cell line (AID 2202236; also: nearly all actives have a fitted effect of over 35% in size; also: potency is read from the fitted curve at half-maximal effect). The method, boiled down:
as §2

Several values for one entry are separate records, joined by “and”; a condition that tells them apart may be missing. Identical values can stand only once. Inconclusive results are not listed. A number with no mark means an inactive call. Activity calls are given as the source filed them. Calls follow the shape of the dose curve; as a rule, active = well fitted curve in the direction sought with a large enough effect; inconclusive = small, poorly fitted or top-dose-only effect, or another doubt; inactive = no such curve, though single readings can be large; an effect the other way counts as inactive or inconclusive.

Drawing on PubChem BioAssay (NCATS), this text covers activation, Potency and activity change, negative = inhibition for 22 compounds.

Sequence of Cellular tumor antigen p53 (Homo sapiens) (P04637 whole entry, looked up): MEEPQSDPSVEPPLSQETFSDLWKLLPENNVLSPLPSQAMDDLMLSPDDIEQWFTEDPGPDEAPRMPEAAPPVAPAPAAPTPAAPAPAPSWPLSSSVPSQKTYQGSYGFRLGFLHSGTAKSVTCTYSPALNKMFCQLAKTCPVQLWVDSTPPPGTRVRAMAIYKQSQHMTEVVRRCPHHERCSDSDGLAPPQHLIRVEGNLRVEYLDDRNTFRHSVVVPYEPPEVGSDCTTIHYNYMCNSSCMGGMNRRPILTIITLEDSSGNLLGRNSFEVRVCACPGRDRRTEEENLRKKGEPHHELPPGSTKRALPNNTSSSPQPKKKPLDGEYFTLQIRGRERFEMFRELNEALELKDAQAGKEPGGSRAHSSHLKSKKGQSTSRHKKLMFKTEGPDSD

Regarding `Cc1nc2ccc(-n3ncc(C(=O)c4cc5ccccc5[nH]4)c3N)cc2[nH]1`, the activation in assay [1] was 1.79%. In addition, the Potency result in assay [2] and in assay [3] was “inactive” each time. The Potency in assay [4] was 6.61 µM (active); in assay [5], 16.6 µM (active).
As to `CC(C)[C@](O)(c1ccc2cc(OC(F)F)c(OC(F)F)cc2c1)c1cn[nH]n1`, the activation in assay [1] is 12.3%. Also, the Potency result in assay [2], in assay [3] and in assay [7] was “inactive” in each case. For the same compound, the Potency in assay [6] is 18.6 µM (active).
As for `Cc1ccccc1C(=O)c1ccc(Nc2ccc(Br)cc2N)cc1Cl`, the activation in assay [1] was 19.2% and -0.893%. The Potency entry in assay [2], in assay [3], in assay [7] and in assay [5] was “inactive” in each case. The Potency in assay [4] is 18.6 µM (active); in assay [6], 23.5 µM (active).
With `CS(=O)(=O)c1ccc(-c2cnc(N)c(C(=O)Nc3ccccc3)n2)cc1`, the activation in assay [1] is -13%. For the same compound, the Potency result in assay [2] and in assay [3] was “inactive” in each case. The values for the Potency in assay [4], in assay [8] and in assay [5] were 7.42 µM (active), 4.68 µM (active) and 5.9 µM (active), respectively.
For `CC(O)c1cc(C(=O)N[C@@H](C)Cn2ccc(-c3ccc(C#N)c(Cl)c3)n2)n[nH]1` (stereo not given in full), the activation in assay [1] was 1%. Moreover, the Potency entry in assay [2], in assay [3], in assay [4], in assay [7] and in assay [5] was “inactive” each time. For the same compound, the Potency in assay [8] was 16.6 µM (active).
In the case of `COc1cc(Nc2ncc3c(n2)-c2ccc(Cl)cc2C(c2c(F)cccc2OC)=NC3)ccc1C(=O)O`, in assay [1], the activation was 85.9%. For the same compound, the Potency result in assay [2] and in assay [3] was “inactive” each time. Also, the Potency was 1.18 µM (active) in assay [6] and 0.059 µM (active) in assay [7].
In the case of `COc1cc(N2CCC(N3CCN(C)CC3)CC2)ccc1Nc1ncnc(Nc2ccccc2S(=O)(=O)C(C)C)n1`, the Potency in assay [1] is 24.3 µM (active) and 26.9 µM (active); in assay [6], 9.34 µM (active); in assay [8], 18.6 µM (active); in assay [5], 10.5 µM (active). Moreover, the Potency result in assay [2] and in assay [3] was “inactive” throughout.
Consider `Nc1nc(Nc2ccc(S(N)(=O)=O)cc2)nn1C(=O)c1c(F)cccc1F`, for which the Potency in assay [1] is 24.3 µM (active) and 9.53 µM (active); in assay [6], 2.95 µM (active); in assay [7] it was 2.09 µM (active); in assay [8], 2.35 µM (active); in assay [5], 3.72 µM (active). In addition, the Potency result in assay [2] and in assay [3] was “inactive” throughout.
For the compound `CC(C)Nc1cc(C(F)(F)F)cc2nc(NC(=O)c3cccnc3)nn12`, the activation in assay [1] is -46.7% and -1.43%. In addition, the Potency entry in assay [2], in assay [3], in assay [4], in assay [7] and in assay [5] was “inactive” in each case.
Take `CCN1CCN(c2ccc(Nc3cc(N(C)C(=O)Nc4c(Cl)c(OC)cc(OC)c4Cl)ncn3)cc2)CC1`: in assay [1], the activation was 34.2% and 7.14%. In addition, the Potency result in assay [2] and in assay [3] was “inactive” in each case. For the same compound, the Potency was 13.2 µM (active) in assay [6] and 26.3 µM (active) in assay [8].
With `Cc1cc(C(=O)Nc2cc(Oc3ccc4nc(NC(=O)C5CC5)cn4n3)ccc2C)n(C)n1`, the Potency in assay [1] is 16.9 µM (active); in assay [6], 1.32 µM (active); in assay [7], 9.34 µM (active); in assay [8], 6.61 µM (active). Further, the Potency result in assay [2] and in assay [3] was “inactive” throughout.
Regarding `CC(C)(CNC(=O)c1cccc(-c2noc(C(F)(F)F)n2)c1)c1coc(-c2ccccc2)n1`, in assay [1], the activation is -0.477%. For the same compound, the Potency entry in assay [2], in assay [3] and in assay [7] was “inactive” throughout. In addition, the Potency in assay [8] is 11.8 µM (active).
`CC(Nc1ncnc2nc[nH]c12)c1cc2cccc(Cl)c2c(=O)n1-c1ccccc1` (stereo not given): in assay [1], the activation is 27.7%. Also, the Potency result in assay [2] and in assay [3] was “inactive” throughout. The Potency in assay [4] is 5.9 µM (active); in assay [7], 3.72 µM (active).
As for `Cc1ccccc1-n1nc(-c2c(-c3ccc(F)cc3)nn3c2NC[C@@H](CO)C3)ccc1=O`, the activation in assay [1] was 2.68%. Moreover, the Potency entry in assay [2], in assay [3], in assay [4], in assay [6], in assay [8] and in assay [5] was “inactive” in each case.
For the compound `N#Cc1c(C2CCNCC2)cc(-c2c(O)cccc2OCC2CC2)nc1N`, the activation in assay [1] is -1.56%. Besides, the Potency result in assay [2] and in assay [3] was “inactive” throughout. Further, the Potency in assay [6] is 23.5 µM (active); in assay [7] it was 16.6 µM (active); in assay [8], 26.3 µM (active).
Regarding `Nc1ccn([C@@H]2C(F)=C(CO)[C@@H](O)[C@H]2O)c(=O)n1`, the activation in assay [1] was 0.893% and -30.2%. The Potency result in assay [2] and in assay [3] was “inactive” throughout. Also, the Potency in assay [4] was 0.235 µM (active); in assay [7], 0.662 µM (active).
With `CC(C)(C)Sc1c(CC(C)(C)C(=O)O)n(Cc2ccc(Cl)cc2)c2ccc(OCc3ccc4ccccc4n3)cc12`, the activation in assay [1] was 0%. Besides, the Potency entry in assay [2] and in assay [3] was “inactive” each time. Besides, in assay [6], the Potency is 26.3 µM (active).
For `CCC(=O)N1CCN(c2ccc(-n3c(=O)ccc4cnc5ccc(-c6cnc7ccccc7c6)cc5c43)cc2C(F)(F)F)CC1`, the activation in assay [1] is 41.3%. Also, the activity change, negative = inhibition in assay [2] is -6.8% [at 11.2 µM]; in assay [3] it was 3.25% [at 11.2 µM]. The Potency in assay [7] is 0.0091 µM (active).
Regarding `NS(=O)(=O)c1ccc(Nc2nc(OCC3CCCCC3)c3[nH]cnc3n2)cc1`, the activation in assay [1] was -24.8%. The Potency result in assay [2] and in assay [3] was “inactive” in each case. The Potency is 3.32 µM (active) in assay [4] and 10.5 µM (active) in assay [7].
`O=C(NCCCNC(=O)c1ccc[nH]c1=O)c1cc(-c2ccccc2)on1`: the activation in assay [1] is -2.33%. Moreover, the Potency result in assay [2] and in assay [3] was “inactive” in each case. The results for the Potency in assay [4] and in assay [5] were 8.33 µM (active) and 14.8 µM (active), respectively.
For `CN(C)C(=O)c1cc2cnc(Nc3ccc(N4CCNCC4)cn3)nc2n1C1CCCC1`, the activation in assay [1] was 15.2%. The Potency entry in assay [2], in assay [3], in assay [6], in assay [7], in assay [8] and in assay [5] was “inactive” throughout.
Turning to `C[C@@H](N)c1ccc(C(=O)Nc2ccnc3[nH]ccc23)cc1`, the activation in assay [1] is 21.5%. For the same compound, the Potency entry in assay [2] and in assay [3] was “inactive” in each case. Also, the Potency is 3.72 µM (active) in assay [4], 18.6 µM (active) in assay [7], 16.6 µM (active) in assay [8] and 14.8 µM (active) in assay [5].
